# According to PubChem BioAssay AID1626 (SRMLSC, 2009):
# Among all 220,000 compounds or so, about 2,000 (0.91%) were called active. Not shown: some 2% with an inconclusive outcome. These entries were drawn from the full list. Results with a measured potency or affinity are listed apart. A number with no mark means an inactive call. Cut-off read from the data, not from the text of the source: inconclusive = inhibition above about 80% without an active follow-up result; inactive = below that; test concentration not stated here.
# Experiment: M. tuberculosis H37Rv growth inhibitors, H37Rv strain (AID 1626);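 note: bacteria incubated seven days before Alamar blue readout; 0% = bacteria only wells and 100% = bacteria with antibiotic wells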
# Settings: hits give high values, concentration not given here
row,Compound,inhibition [%]
1,COc1ccc(COC(=O)Nc2cc3c(C(F)(F)F)nn(C)c3s2)cc1,0.73
2,Cn1nc(C(F)(F)F)c2cc(NC(=O)OCc3ccc(F)cc3)sc21,-0.24
3,COc1ccc(CNC(=O)COC(=O)/C=C/c2ccc(Cl)cc2)cc1,2.04
4,COc1ccc(-c2nc(N)n(C(=O)c3ccccc3)n2)cc1,6.59
5,O=C(NC1CCCCCC1)c1ccc(=O)n(Cc2ccccc2)n1,-0.36
6,CC(C)COC(=O)c1ccccc1C(=O)OCC(C)C,-10
7,COC(=O)c1ccc2c(c1O)C(=O)c1ccccc1C2=O,1.91
8,CCOC(=O)c1c(C)oc2c1c(CN1CCN(CCO)CC1)c(O)c1ccccc12,3.65
9,O=C(CN1CC=C(c2ccccc2)CC1)NC(=O)NCc1ccco1,-3.79
10,Cc1ccc(OCC(O)CN2CCN(CC(O)COc3ccc(C)cc3)CC2)cc1 (stereo not given),2.23
11,COc1ccc(-c2cc3ccccc3n2CC(O)CN2CCN(CCO)CC2)cc1 (stereo not given),4.8
12,OC(COc1ccccc1)Cn1c2ccccc2c2ccccc21 (stereo not given),41.6
13,O=C(c1ccco1)N1CCN(CC(O)Cn2c3ccccc3c3ccccc32)CC1 (stereo not given),1.44
14,Cc1ccc(OCC(O)Cn2c3ccccc3c3ccccc32)cc1 (stereo not given),72.7
15,CCOc1ccc(CN2CCN(C(=O)c3ccccc3)CC2)cc1,0.42
16,OC(CN1CCN(c2ccccc2)CC1)Cn1c2ccccc2c2ccccc21 (stereo not given),11.9
17,COc1ccc(-c2cc3ccccc3n2CC(O)CN2CCCCC2)cc1 (stereo not given),3
18,O=C(N/N=C/c1c(Cl)cccc1Cl)c1ccccc1F,65.5
19,O=C(CNc1ccccc1)NN=C1CCCC1,-7.1
20,COc1cccc(CNC(=O)CCC2CCCN(C(=O)c3cscn3)C2)c1 (stereo not given),-1.29
21,CCOC(=O)N1CCN(C(=O)Nc2ccc(NC(=O)N3CCN(C(=O)OCC)CC3)cc2)CC1,-0.49
22,COc1ccccc1/C=C/C(=O)N1CCOCC1,-12.7
23,O=C(NCCCN1CCOCC1)/C(=C/c1ccc(F)cc1)NC(=O)c1ccccc1,-5.09
24,CC1(C)NC(=O)N(CC(=O)Nc2cc(S(=O)(=O)N3CCOCC3)ccc2N2CCOCC2)C1=O,0.65

row,Compound,inhibition [%]
1,C=CCNC(=O)NC(=O)COC(=O)[C@H](C)NS(=O)(=O)c1c(C)c(C)cc(C)c1C,0.16
2,COC(=O)c1ccc(Cn2cnc3c(cnn3-c3ccc(C)c(C)c3)c2=O)o1,-9.12
3,COc1ccc2c(c1)CCCN2C(N)=O,-8.08
4,C=CCn1c(SCc2csc(-c3ccc(Cl)cc3)n2)nnc1-c1ccccc1OC,7.93
5,C=CCn1c(SCC(=O)c2ccc(O)c(O)c2)nnc1-c1ccccc1OC,-2
6,COc1cc(NS(=O)(=O)c2ccc(NC(=O)NC3CCCCC3)cc2)nc(OC)n1,-5.16
7,Cc1cccc(C(=O)N2CCC(=O)N(C(COCc3cccc(Cl)c3)Cc3ccccc3)CC2)c1 (stereo not given),-0.5
8,O=C(CCN1C(=O)C2CCCCC2C1=O)Nc1ccc(F)c(F)c1F (stereo not given),-4.84
9,O=C(CCN1C(=O)C2CCCCC2C1=O)Nc1nc(-c2ccccc2)cs1 (stereo not given),6.05
10,CCOC(=O)C1(CC2CCCCO2)CCN(C(=O)NCc2ccccc2)CC1 (stereo not given),4.64
11,COc1ccc(-c2cc(C(F)(F)F)nc(N3CCOCC3)n2)cc1,-0.92
12,Nc1c(Cl)nc(-c2ccccc2)nc1Cl,0.39
13,c1ccc(-c2cnc(-c3ccccc3)nc2)cc1,-5.94
14,O=C(CCN1C(=O)C2C3C=CC(C3)C2C1=O)Nc1nccs1 (stereo not given),-5.43
15,O=C1CNC(=S)N1CCc1ccc(Cl)cc1,-6.23
16,CCc1ccccc1NC(=O)CN(C)C(=O)CSc1nn(-c2ccc(F)cc2)c(=S)s1,-11.2
17,COc1ccc(-c2nc(C(F)(F)F)c(OC)o2)cc1OC,-0.95
18,O=C(Nc1ccc(F)cc1)N1CCN(C/C=C/c2ccccc2)CC1,-13
19,O=C(C1CCN(Cc2ccc(F)cc2)CC1)N1CCN(C/C=C/c2ccccc2)CC1,5.92
20,COCCNC(=O)CN(C)S(=O)(=O)c1ccc(Br)cc1,-4.89
21,CCc1cc(C(=O)c2ccc(C)cc2)c(NC(=O)CCl)s1,76.6
22,Cc1cc(C(=O)c2ccc(Cl)cc2)c(NC(=O)CCl)s1,73.2
23,COc1ccc(-c2nnc(SCC(=O)N3CCCC3)o2)cc1OC,-0.93
24,O=C(CSc1nnc(-c2cccnc2)o1)OC1CCCCC1,-4.83

row,Compound,inhibition [%]
1,COc1ccc(OC)c(C(=O)CSc2nnc(-c3ccc(OC)c(OC)c3)o2)c1,-6.09
2,COc1cc(-c2nnc(SCC(=O)c3ccc(C)cc3)o2)cc(OC)c1OC,2.03
3,O=C(CSc1nnc(-c2cccs2)o1)OCc1ccccc1,-0.9
4,COc1ccc(-c2nnc(SCC(=O)N3CCCCC3)o2)cc1OC,5
5,COc1ccc(-c2nnc(SCC(=O)N3CCOCC3)o2)cc1OC,-5.9
6,O=C(CSc1nnc(-c2cccs2)o1)N1CCCCC1,1.5
7,C=CCn1nnnc1-c1cc(Cl)cc(Cl)c1,2.4
8,CCCn1nc(C(=O)OCC(=O)c2c(N)n(C)c(=O)n(C)c2=O)c2ccccc2c1=O,5.18
9,N#Cc1c(/N=C/c2cccnc2)sc2c1CCCC2,2.15
10,O=C(CN1C(=O)c2ccccc2C1=O)Nc1cccc2cccnc12,7.46
11,CC1=CC(C)(C)N(C(=O)CSc2nncn2C)c2ccccc21,4.36
12,C=CCN(CC=C)S(=O)(=O)c1ccc(NC(=S)NC(=O)/C=C/c2cccc3ccccc23)cc1,2.67
13,CC(C)(C)OC(=O)NNC(=S)NCc1ccc(Cl)cc1,-13
14,CCc1ccc2[nH]c(=O)c(CN(Cc3ccccc3OC)C(=O)Nc3ccccc3OC)cc2c1,7.78
15,CC1CCN(C(=O)CSc2nnc(-c3cccnc3)n2C2CCCCC2)CC1,-2.09
16,COc1cc(-c2cc(C(=O)Nc3ccc(S(=O)(=O)Nc4ncccn4)cc3)c3ccccc3n2)cc(OC)c1OC,40.2
17,Cc1cc(C)cc(OCc2nnc(SCC(=O)N3CCN(c4ccccc4)CC3)o2)c1,-4.78
18,Cc1cccc(C(=O)c2c(N)sc3c2CCC(C)C3)c1 (stereo not given),5.18
19,CCOc1ccc(S(=O)(=O)NCCN2CCOCC2)c2ccccc12,-4.29
20,CCOC(=O)C1(CC2CCCCO2)CCN(C(=O)Nc2ccccc2SC)CC1 (stereo not given),6.6
21,CCC(=O)N1CCN(c2c(Cl)cccc2[N+](=O)[O-])CC1,4.63
22,CCCCN(CC)CCCNC(=S)Nc1ccc2nc3n(c(=O)c2c1)CCCCC3,-5.11
23,O=C(COC(=O)c1n[nH]c2ccccc12)Nc1ccccc1,-10.9
24,O=C(NCCN1CCOCC1)c1ccc(Cl)cc1[N+](=O)[O-],-10.2

row,Compound,inhibition [%]
1,O=C(NCCCN1CCOCC1)c1cc(Cl)ccc1[N+](=O)[O-],-3.28
2,O=C(NCCCN1CCOCC1)c1ccc(Cl)cc1[N+](=O)[O-],-0.73
3,O=C(NCCN1CCOCC1)c1ccccc1[N+](=O)[O-],1.9
4,COc1ccc(CNC(=O)COC(=O)c2n[nH]c3ccccc23)cc1,10.8
5,Cc1ccc(SC[C@H](CC(C)C)N2CCN(CCc3ccccc3)CCC2=O)cc1,16.3
6,CCOc1ccccc1-c1n[nH]c(=S)o1,6.98
7,COCCOC(=O)C1=C(C)NC(=O)NC1c1c(Cl)nc2c(C)cccn2c1=O (stereo not given),-7.69
8,Cc1noc(C)c1S(=O)(=O)N1CCCC(C(=O)c2cccc(OC(C)C)c2)C1 (stereo not given),0
9,Cc1nc2cc(C(=O)OCC(=O)NC3CCS(=O)(=O)C3)ccc2n1-c1ccccc1 (stereo not given),-9.28
10,Cc1nc2cc(C(=O)OCC(=O)NC(C)C(C)C)ccc2n1-c1ccccc1 (stereo not given),-6.92
11,CCCOc1ccc(/C(O)=C2/C(=O)C(=O)N(CCCOC)C2c2ccncc2)cc1 (stereo not given),-0.21
12,COCCCNS(=O)(=O)c1ccc2c(c1)OCCO2,-7.88
13,CC(C)c1nc2sc3ccccc3c(=O)c2c(=O)n1Cc1ccccc1,-7.18
14,COc1ccc(C#Cc2c(-c3ccsc3)oc3ccc(-c4cc(OC)c(OC)c(OC)c4)cc23)cc1,0.45
15,COc1ccc(-c2oc3ccc(N4CCOCC4)cc3c2C#CC2(O)CCCCC2)cc1,89.2
16,COc1ccc(-c2ccc3oc(-c4ccc(OC)cc4)c(C#CC4(O)CCCCC4)c3c2)cc1,18.4
17,Nc1ccc(C#Cc2c(-c3ccsc3)oc3ccc(N4CCOCC4)cc23)cc1,61.1
18,CCOc1ccc(C(c2c(NC(=O)c3ccccc3)sc(C)c2C)N2CCN(C)CC2)cc1 (stereo not given),17.1
19,c1ccc(C(c2ccccc2)N2CCN(C(c3ccccn3)c3nnnn3C3CCCC3)CC2)cc1 (stereo not given),6.45
20,COc1cc(OC)c2c(=O)cc(-c3cccnc3)oc2c1,-11.6
21,CSc1sc(-c2n[nH]c(=S)n2C)c2c1C=CCC2,5.83
22,COC(=O)c1c(NC(=O)c2ccccc2)sc(Cc2ccccc2)c1C,-9.2
23,COC(=O)c1c(NC(=O)c2ccccc2)sc(C(N)=O)c1C,-3.85
